The record followed here is PubChem BioAssay AID1345085 (National Center for Advancing Translational Sciences (NCATS), 2018).

Results filed as inconclusive are left out. Active and inactive are the calls of the source. Calls follow the shape of the dose curve; as a rule, active = well fitted cell-killing curve with a large enough effect; inconclusive = small, poorly fitted or top-dose-only effect, or effect the other way; inactive = no such curve, though single readings can be large or run the other way.
% is scaled to controls: 0 for no effect and ±100 for the full control effect; potency is read from the fitted curve at half-maximal effect.

In this experiment the test system is Hek293T. Kind of experiment: Confirmatory qHTS for gynecologic anti-cancer compounds from libraries of approved drugs and bioactive compounds. Also: nearly all actives have a fitted effect of over 55% in size. Particulars: gynecologic cancer cell panel viability, ATPlite luminescence, 48 h; series mostly up to 57.6 µM; activity change, negative = viability loss: at the top concentration. An excerpt: National Center for Advancing Translational Sciences [NCATS] Assay Overview: Chemotherapeutic drug responses vary from cancer to cancer and from patient to patient. These variations could be caused by a number of factors including patient genomic background, tumor mutations, tumor heterogeneity, and aspects of drug treatment. Chemotherapeutic drug resistance is also a common issue and can lead to ineffective treatment and patient death. Here we have profiled the cell killing effects of thousands of compounds to characterize the responses in three gynecological cancers, identify cancer-selective compounds, and understand the diversity of responses to these compounds from pan-cancer suppressors to single cell line selective compounds. In this assay, we screened a 7,914 compound drug library that included approved drug and bioactive compounds in six ovarian, three cervical, and two placental cancer cell lines using the ATPlite assay for cell viability. ATPlite is a luminescence based assay reliant on the conversion of a luciferase substrate to light in the presence of ATP. As a cytotoxic compound will suppress growth and decrease the number of cells, the concentration of ATP will decrease, and less light signal will be detected in the well. Hits were selected from the primary screen for follow-up confirmation. For the confirmation screens, the ovarian cancer cell lines included CAOV-3, SK-OV-3, SW 626, ES-2, PA-1, and TOV-21G. The cervical cancer cell lines included HeLa, Ca Ski, and C-33 A. The placental cancer cell lines included JEG-3 and JAR. HEK 293T cells were used as the control cell line to determine the selectivity index. The ATPlite assay was used to determine the IC50 values.
Assay Protocol Summary: 1,000 cells in 4 uL of media were dispensed into white, solid bottom 1536-well plates using a Multidrop Combi (Thermo Scientific). The Assay plates were incubated for 16 hours at 37 C with 5% CO2 in assay plates, followed by the addition of 23 nL of DMSO or drug dissolved in DMSO. . Each compound was assayed in 11 concentrations (1:3 dilution) from 57.5 uM to 0.977 nM, using the automated Wako 1536 Pin Tool workstation and incubated at 37 C with 5% CO2 48 hours. 4 uL of ATPlite, the ATP monitoring reagent, was then added to the each well of the assay plates using the Multidrop Combi reagent dispenser followed by incubation for 15 minutes at room temperature. The resulting luminescence was measured using the ViewLux plate reader.
As to `Nc1ccc(C(=O)Nc2cccc(-c3nc(N4CCOCC4)c4oc5ncccc5c4n3)c2)cn1`, the “activity change, negative = viability loss” value is -21.6% (inactive).
In the case of `CC1=C(CO)C(=O)O[C@@H]([C@@H](C)[C@H]2CC[C@H]3[C@@H]4C[C@H]5O[C@]56[C@@H](O)C=CC(=O)[C@]6(C)[C@H]4CC[C@]23C)C1`, the Potency is 2.37 µM (active).
Regarding `Cc1ccccc1C(OCCN(C)C)c1ccccc1` (stereo not given), the “activity change, negative = viability loss” value is 1.95% (inactive).
`O=C(/C=C/c1cccc(S(=O)(=O)Nc2ccccc2)c1)NO`: the Potency is 1.88 µM (active).
In the case of `COc1cc2c(cc1-c1c(C)noc1C)ncc1[nH]c(=O)n(C(C)c3ccccn3)c12` (stereo not given), the “activity change, negative = viability loss” value is 13.3% (inactive).
In the case of `O=C(c1ccc(F)c(F)c1Nc1ccc(I)cc1F)N1CC(O)([C@@H]2CCCCN2)C1`, the Potency was 24.3 µM (active).
The same measure, in the same setting: for `CC(C)C[C@H](NC(=O)[C@H](Cc1ccccc1)NC(=O)c1cnccn1)B(O)O` the value was 0.0306 µM (active); for `CN(C)C1CCN(C(=O)c2ccc(NC(=O)Nc3nc(N4CCOCC4)nc(N4CCOCC4)n3)cc2)CC1`, 0.485 µM (active).
As for `CN(C)CC/C=C1\c2ccccc2COc2ccccc21`, the “activity change, negative = viability loss” value is -37.8% (inactive).
The same measure, in the same setting: for `Cc1ccn(-c2ccc(-c3ncco3)cc2)c(=O)c1-c1ccc2nc(N)ncc2c1` the value was 0.323% (inactive).
Consider `COc1cc(N2CCC(N3CCN(C)CC3)CC2)ccc1Nc1ncc(Cl)c(Nc2ccccc2S(=O)(=O)C(C)C)n1`, for which the Potency is 21.7 µM (active).
The same measure, in the same setting: for `O=c1[nH]c(=O)n([C@H]2C[C@H](O)[C@@H](CO)O2)cc1F` the value was 1.37 µM (active); for `CC(C)n1nc(-c2cc3cc(O)ccc3[nH]2)c2c(N)ncnc21`, 6.85 µM (active).
Regarding `CO[C@@]12[C@H](COC(N)=O)C3=C(C(=O)C(C)=C(N)C3=O)N1C[C@@H]1N[C@@H]12`, the “activity change, negative = viability loss” value is -2.77% (inactive).
Turning to `CN(Cc1cnc2nc(N)nc(N)c2n1)c1ccc(C(=O)N[C@@H](CCC(=O)O)C(=O)O)cc1`, the Potency was 0.109 µM (active).
On to `COc1cc2c(c(OC)c1OC)-c1ccc(OC)c(=O)cc1[C@@H](NC(C)=O)CC2`, for which the “activity change, negative = viability loss” value was -14.6% [at 486 µM] (inactive).
As to `CC(C)Nc1cc(-c2c[nH]c(C(=O)N[C@H](CO)c3cccc(Cl)c3)c2)c(Cl)cn1`, the “activity change, negative = viability loss” value was -4.93% (inactive).
As to `Nc1nccc(Oc2ccc(NC(=O)c3c[nH]cc(-c4ccc(F)cc4)c3=O)cc2F)c1Cl`, the Potency was 13.7 µM (active).
Same read-out and setting: for `O=C(c1ccc(/C=C/c2n[nH]c3ccccc23)cc1)N1CCNCC1` the value was 21.7 µM (active); for `CNC(=O)c1nn(C)c2c1C(C)(C)Cc1cnc(Nc3ccc(N4CCN(C)CC4)cc3)nc1-2`, 4.32 µM (active).
Turning to `Cc1cnc(Nc2ccc(CN3CCOCC3)cc2)nc1Nc1cccc(S(=O)(=O)NC(C)(C)C)c1`, the Potency is 17.2 µM (active).
In the case of `Nc1ccccc1NC(=O)c1ccc(CNC(=O)OCc2cccnc2)cc1`, the “activity change, negative = viability loss” value is -21.3% (inactive).
On to `CCS(=O)(=O)N1CCN(c2ccc(Nc3ncc(C(N)=O)c(NC4CC4)n3)cc2)CC1`, for which the Potency was 17.2 µM (active).
On the same count and under the same terms, under `CCc1c2c(nc3ccc(O)cc13)-c1cc3c(c(=O)n1C2)COC(=O)[C@]3(O)CC` stands 0.611 µM (active); under `C1CCC(C(CC2CCCCN2)C2CCCCC2)CC1` (stereo not given), 27.3 µM (active); under `Cc1csc(NC(=O)c2sc3nc4c(c(C(F)(F)F)c3c2N)CCC4)n1`, 0.769 µM (active).
For `CCc1cccc(CC)c1NC(=O)N1Cc2[nH]nc(NC(=O)c3ccc(N4CCN(C)CC4)cc3)c2C1`, the “activity change, negative = viability loss” value is -17.5% (inactive).
Take `NC(=O)c1ccc2nc(-c3ccc(Oc4ccc(Cl)cc4)cc3)[nH]c2c1`: the Potency is 0.0217 µM (active).
On to `CC(C)Oc1ccc2c(=O)c(-c3ccccc3)coc2c1`, for which the Potency was 4.85 µM (active).
Same read-out and setting: for `Cc1nc(N)nc(N)c1-c1ccc(Cl)c(Cl)c1` the value was 1.22 µM (active); for `CC(=O)c1cnc2ccc(-c3cc(Cl)c(O)c(Cl)c3)nc2c1NC1CCC(CN(C)C)CC1` (stereo not given), 0.0352 µM (active).
As to `COC(C(=O)N1Cc2[nH]nc(NC(=O)c3ccc(N4CCN(C)CC4)cc3)c2C1)c1ccccc1` (stereo not given), the “activity change, negative = viability loss” value was 3.38% (inactive).
Consider `Cc1ccc(C(=O)Nc2cccc(C(F)(F)F)c2)cc1-c1ccc2nc(NCCN3CCOCC3)ncc2c1`, for which the Potency was 19.3 µM (active).
Turning to `COc1cc2nccc(Oc3ccc(NC(=O)Nc4cc(C)on4)c(Cl)c3)c2cc1OC`, the “activity change, negative = viability loss” value was -9.87% (inactive).
Turning to `COc1ccc(-c2nc3ccc(C4=NNC(=O)CC4C)cc3[nH]2)cc1` (stereo not given), the Potency is 2.17 µM (active).
Take `COc1cccc2c1C(=O)c1c(O)c3c(c(O)c1C2=O)C[C@@](O)(C(=O)CO)C[C@@H]3O[C@H]1C[C@H](N)[C@H](O[C@@H]2CCCCO2)[C@H](C)O1`: the Potency was 10.9 µM (active).
For the compound `COc1cc(Nc2ncc3c(n2)-c2ccc(Cl)cc2C(c2c(F)cccc2OC)=NC3)ccc1C(=O)O`, the “activity change, negative = viability loss” value is -7.66% (inactive).
As for `Cn1c(=O)c(-c2c(Cl)cccc2Cl)cc2cnc(Nc3cccc(C(=O)O)c3)nc21`, the “activity change, negative = viability loss” value is 0.231% (inactive).
In the case of `CC[C@@]1(O)C(=O)OCc2c1cc1n(c2=O)Cc2c-1nc1ccccc1c2/C=N/OC(C)(C)C`, the Potency is 0.172 µM (active).
The same measure, in the same setting: under `CCCCc1oc2ccc(NS(C)(=O)=O)cc2c1C(=O)c1ccc(OCCCN(CCCC)CCCC)cc1` stands 27.3 µM (active).
